Assay in all cases: Euclidean distance of Cell Painting phenotypic profile (signed KS, 77 features) to DMSO centroid (dimensionless distance); 5 or 10 uM (library dependent); higher = stronger phenotypic change vs DMSO (phenoactivity)
Settings in all cases: 48 h

In test [1] the test system is 786-O. The procedure, abridged: (§1)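 Phenoactivity is defined as the Euclidean distance from a compound profile to the median vehicle profile. Each profile comprised 77 Harmony features, scored as signed Kolmogorov-Smirnov statistics versus same-plate vehicle wells, then plate-position corrected, correlation-weighted and replicate-averaged at the top dose. Five cancer lines and one healthy fibroblast line were exposed to library compounds for 48 h at 10 or 5 uM (0.1% DMSO final).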

The subject of test [2] is A549. The procedure, abridged:
as §1

Test [3] concerns DU145. Put shortly:
as §1

In test [4] the test system is FB. The procedure, abridged: as §1
Test [5] has as its system HEPG2. Put shortly:
as §1

Test [6] has as its system OVCAR4. The procedure, abridged: as §1

Counter-ions that a name gives are not always drawn.

Consider `Cc1cccc(Oc2cnc(=O)[nH]c2)c1`, for which the Euclidean distance in test [1] worked out at 1.47; in test [2], 1.3; in test [3], 1.39; in test [4], 1.47; in test [5], 0.543; in test [6] it was 0.931.

`FC(F)c1nc2ccccc2n1-c1nc(N2CCOCC2)nc(N2CCOCC2)n1`: the Euclidean distance is 2.56 in test [1]; 3.64 in test [2]; 3.69 in test [3]; 2.87 in test [4]; 2.24 in test [5]; 3.13 in test [6].

Regarding `CNCC[C@H](Oc1cccc2ccccc12)c1cccs1` [Duloxetine HCl], the Euclidean distance in test [1] was determined as 1.15; in test [2] it was 1.43; in test [3], 1.55; in test [4] it was 1.48; in test [5], 2.34; in test [6], 1.46.

Regarding `COc1ccc(C[C@H](N)C(=O)N[C@H]2[C@@H](O)[C@H](n3cnc4c(N(C)C)ncnc43)O[C@@H]2CO)cc1` [Puromycin 2HCl], the Euclidean distance in test [1] came out at 6.42; in test [2], 3.8; in test [3], 4.87; in test [4] it was 6.23; in test [5] it was 4.76; in test [6], 6.

On to `CC[C@H]1OC(=O)[C@@](C)(F)C(=O)[C@H](C)[C@@H](O[C@@H]2O[C@H](C)C[C@H](N(C)C)[C@H]2O)[C@](C)(OC)C[C@@H](C)C(=O)[C@H](C)[C@H]2N(CCCCn3cc(-c4cccc(N)c4)nn3)C(=O)O[C@]12C` [Solithromycin], for which the Euclidean distance in test [1] was determined as 1.63; in test [2], 1.89; in test [3], 1.57; in test [4], 1.86; in test [5], 2.27; in test [6], 0.99.

Take `Nc1ccccc1NC(=O)c1ccc(CNc2nccc(-c3cccnc3)n2)cc1` [Mocetinostat (MGCD0103)]: the Euclidean distance in test [1] came to 3.18; in test [2], 3.33; in test [3], 2.95; in test [4], 3.48; in test [5], 3.36; in test [6] it was 3.38.

For `O=C1CCc2ccc(OCCCCN3CCN(c4cccc(Cl)c4Cl)CC3)cc2N1` [Aripiprazole], the Euclidean distance in test [1] was 1.08; in test [2] it was 0.975; in test [3], 0.573; in test [4], 0.979; in test [5] it was 0.512; in test [6], 1.21.

Regarding `Cc1c(N(C)C)c(=O)n(-c2ccccc2)n1C` [Amidopyrine], the Euclidean distance in test [1] was 1.3; in test [2], 0.92; in test [3], 0.804; in test [4] it was 1.15; in test [5], 1.63; in test [6], 1.17.

Take `O=C1c2cccc(O)c2C(=O)c2c(O)cccc21` [Danthron]: the Euclidean distance in test [1] turned out to be 1.02; in test [2] it was 0.914; in test [3], 1.19; in test [4], 0.924; in test [5], 0.868; in test [6] it was 1.12.

For `O=C1c2ccccc2C(=O)c2c1ccc(O)c2O` [Alizarin], the Euclidean distance in test [1] was 1.65; in test [2], 1.45; in test [3] it was 1.35; in test [4], 1.58; in test [5] it was 1.48; in test [6], 1.07.

Turning to `C/C(=C\C(=O)OCCCCCCCCC(=O)O)C[C@@H]1OC[C@H](C[C@@H]2O[C@H]2[C@@H](C)[C@H](C)O)[C@@H](O)[C@H]1O` [Mupirocin calcium], the Euclidean distance came out at 1.28 in test [1]; 0.948 in test [2]; 1.83 in test [3]; 0.82 in test [4]; 0.518 in test [5]; 1.26 in test [6].

Regarding `CC(C)(C)C(=O)OCOP(=O)(COCCn1cnc2c(N)ncnc21)OCOC(=O)C(C)(C)C` [Adefovir Dipivoxil], the Euclidean distance in test [1] was found to be 2.81; in test [2], 2.71; in test [3], 2.07; in test [4] it was 2.73; in test [5] it was 3.97; in test [6], 3.18.

In the case of `Cn1nnc(-c2ccc(-c3ccc(N4C[C@H](COP(=O)(O)O)OC4=O)cc3F)cn2)n1` [Tedizolid Phosphate], the Euclidean distance in test [1] stood at 0.75; in test [2], 0.64; in test [3] it was 0.82; in test [4], 0.929; in test [5], 0.638; in test [6], 0.87.
